Source: PubChem BioAssay (NCI)
This is part of a sample that, as a whole, favours compounds with a hit. Of some 83,000 tested, about 20% had one in any assay.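 Growth was measured after 48 h exposure to one concentration of compound in 96-well plates. Values under 10 count as active.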 Unmarked numbers belong to inactive results. Calls of active or inactive are those of the source.

How the values were obtained:
Test in all cases: NCI-60 one-dose screen, 48 h (100 = growth as untreated, 0 = no growth, -100 = all killed)
Conditions in all cases: 10 µM unless noted
DU-145 prostate = system: DU-145 prostate
K-562 leukemia = system: K-562 leukemia
MALME-3M melanoma = system: MALME-3M melanoma
MDA-MB-231 breast = system: MDA-MB-231 breast
RXF 393 renal = system: RXF 393 renal
SF-268 CNS = system: SF-268 CNS
SF-295 CNS = system: SF-295 CNS
SF-539 CNS = system: SF-539 CNS
UACC-257 melanoma = system: UACC-257 melanoma
M14 melanoma = system: M14 melanoma
HCT-15 colon = system: HCT-15 colon
HT29 colon = system: HT29 colon
SNB-75 CNS = system: SNB-75 CNS
SNB-19 CNS = system: SNB-19 CNS
U251 CNS = system: U251 CNS
PC-3 prostate = system: PC-3 prostate
SK-MEL-5 melanoma = system: SK-MEL-5 melanoma
UACC-62 melanoma = system: UACC-62 melanoma
SK-MEL-28 melanoma = system: SK-MEL-28 melanoma

Compound | growth (DU-145 prostate) [%] | growth (K-562 leukemia) | growth (MALME-3M melanoma) [%] | growth (MDA-MB-231 breast) [%] | growth (RXF 393 renal) | growth (SF-268 CNS) [%] | growth (SF-295 CNS) | growth (SF-539 CNS) | growth (UACC-257 melanoma) [%] | growth (M14 melanoma) | growth (HCT-15 colon) | growth (HT29 colon) | growth (SNB-75 CNS) | growth (SNB-19 CNS) [%] | growth (U251 CNS) | growth (PC-3 prostate) [%] | growth (SK-MEL-5 melanoma) | growth (UACC-62 melanoma) [%] | growth (SK-MEL-28 melanoma) [%]
COc1ccc(-n2cc(COc3ccc4c5ccnc(C)c5n(CC(C)C)c4c3)nn2)cc1 | 88.3 | 27.3% | 71.2 | 73.1 | 57.5% | 79 | 60.6% | 82.6% | 52.7 | 71.5% | 63.4% | 16% | 61.8% | 78.4 | 69.9% | 55.6 | 58.2% | 71 | 87.4
O=C1CC23OC4ON=C(Br)C4C2C(O)c2ccccc2N13 (stereo not given) | 105 | 110% | 79.9 | 98.8 | 115% | 95.1 | 109% | 107% | 103 | 92.4% | 99% | 90.5% | 79.9% | 105 | 110% | 94.4 | 111% | 94.3 | 114
Cc1nc2sc(C(=O)Nc3cccc(Cl)c3C)c(N)c2cc1C(C)O (stereo not given) | 20 | 7.36% (active) | 71 | 47.5 | 3.16% (active) | 47.9 | 15% | -12.5% (active) | 46.9 | 23.4% | 16.4% | 1.68% (active) | 13.9% | 22.4 | 17.7% | 13.3 | 9.62% (active) | 30.7 | 62.1
C#CCN1C(=O)c2ccccc2N(CC#C)C12CCN(Cc1cn(CC(=O)Nc3ccccc3C(N)=O)nn1)CC2 | 98.7 | 92.4% | 102 | 89.9 | 90.5% | 91.7 | 85.5% | 91.5% | 103 | 89.3% | 86.8% | 85.1% | 78.3% | 90.5 | 97.2% | 83.7 | 76.9% | 74.3 | 93.4
COc1cc(NC(=O)Nc2cnc(Nc3ccc(N4CCOCC4)cc3)nc2Oc2ccc(F)cc2)cc(OC)c1 | 86.3 | 72.5% | 62.7 | 87.6 | 77.8% | 75.8 | 109% | 89.1% | 78 | 91.7% | 104% | 86.9% | 100% | 96 | 78.8% | 83 | 80.6% | 106 | 106
COC(=O)/C=C/c1cc(OC(C)=O)c2c(c1)C(C(=O)OC)C(c1ccc(OC(C)=O)c(OC(C)=O)c1)O2 (stereo not given) | 11.2 | 6.86% (active) | 66.3 | 16.4 | 28.7% | 39.6 | 3.13% (active) | -6.94% (active) | 45.4 | -6.22% (active) | 7.82% (active) | 11% | 46.3% | 23.1 | 7.2% (active) | 12 | -19% (active) | 32.6 | 50.5
COC(=O)CCc1cc(O)c2c(c1)[C@@H](C(=O)OC)[C@H](c1ccc(O)c(O)c1)O2 | 95 | 26.2% | 66.8 | 78.8 | 88.5% | 74.1 | 84.7% | 74.5% | 85.6 | 32.5% | 50.3% | 95% | 71.2% | 74.9 | 71% | 85.5 | 76.4% | 66 | 73.8
CC[C@]12C=CCN3CC[C@@]4(c5cc(NC(=O)CCC(=O)O[C@H]6CC[C@H]7[C@@H]8CC[C@H]9CC(=O)CC[C@]9(C)[C@H]8CC[C@]67C)c(OC)cc5N(C)[C@H]4[C@@](O)(C(=O)OC)[C@@H]1OC(C)=O)[C@@H]32 | 86.8 | 41.7% | 77.7 | 83 | 66.2% | 74.3 | 68.4% | 74.1% | 94.5 | 67.5% | 58.2% | 39% | 57.1% | 84.7 | 64.3% | 47.7 | 54.4% | 81.2 | 92.5
CCOCc1cc(C(C)(C)C)ccc1O | 110 | 101% | 104 | 105 | 109% | 105 | 105% | 103% | 89.3 | 104% | 104% | 94.6% | 87.4% | 98.3 | 94% | 93.7 | 99.5% | 94.4 | 106
CCCn1c2cc(OCc3cn(-c4ccc(Br)cc4)nn3)ccc2c2ccnc(C)c21 | 90.2 | 35.4% | 87.1 | 50.5 | 51% | 88 | 65.6% | 36.4% | 53.3 | 67.5% | 73.5% | 57.9% | -1.81% (active) | 53.8 | 33.8% | 74.5 | 76.8% | 38.8 | 80.3
COC(=O)[C@]1(C)CCC[C@]2(C)[C@H]3C[C@H]4C(C(C)C)=C[C@]3(CC[C@H]21)[C@@H]1C(=O)N(CCC#N)C(=O)[C@@H]14 | 99.4 | 55.8% | 103 | 89.5 | 86.7% | 89.4 | 99.5% | 98% | 85.4 | 83.1% | 83.2% | 70.5% | 93% | 102 | 87.8% | 31.2 | 71.6% | 62.9 | 108
COc1ccc(-c2[nH]c3ccc(OC)cc3c2C=C(C#N)C#N)cc1 | 12.5 | 4.8% (active) | 60 | 53.7 | 34.4% | 52.7 | -47.1% (active) | 23.2% | 60.2 | -13.3% (active) | 38.6% | 15% | 21.3% | 76.2 | 35.7% | 21.7 | 15.5% | 33.1 | 54.2
COc1ccc2nc(-c3ccc(OC)c(OC)c3)cc(-c3nnc(SCC(=O)Nc4ccc(C(C)=O)cc4)o3)c2c1 | 108 | 99.2% | 109 | 99.5 | 102% | 104 | 100% | 96% | 101 | 105% | 100% | 105% | 91.6% | 101 | 97.7% | 95 | 94.1% | 102 | 113
O=c1cc(/C=N\Nc2nc(-c3ccc(Cl)cc3Cl)cs2)c2cc(Cl)ccc2o1 | 102 | 84.1% | 116 | 82.8 | 114% | 101 | 95.2% | 94.3% | 99.2 | 91.4% | 90.7% | 99.3% | 80.6% | 106 | 101% | 80.1 | 86.3% | 80.6 | 90.6
CC(C)(C)c1ccc(O)c(Cc2cc(C(C)(C)C)ccc2O)c1 | 105 | 87.1% | 104 | 88.1 | 101% | 93.1 | 109% | 108% | 86.6 | 92.3% | 101% | 98.7% | 89.2% | 101 | 90.2% | 12.5 | 99% | 87.8 | 104
